Calb FLC = C. albicans growth inhibition with fluconazole, primary screen, CaCi-2 strain, Alamar Blue fluorescence | C. albicans CaCi-2 (fluconazole-resistant clinical isolate) + fluconazole, 48 h | growth inhibition, % (no concentration beside the values) | 300,000 compounds, 0.57% hits | AID 1979, 2009;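 active = growth inhibition above about 58% in most replicates, limit read from the data, passing the limit was not always enough; inconclusive = exactly half the replicates above a set limit; inactive = most replicates below a set limit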;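 also: all wells also contain fluconazole at 8 µg/ml as a sub-toxic cotreatment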
Beta cell apopt = inhibitors of cytokine-induced beta cell apoptosis, primary screen, luminescence; AID 435005, 2010; protection from apoptosis, % (no concentration beside the values); INS-1E cytokine-induced death, ATP luminescence, 48 h; percent of positive-control rescue, neutral wells zero; 300,000 compounds, 0.8% hits;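 active = Every replicate reaches about 75%, or at least half do and their mean reaches it too, limit read from the data; inconclusive = At least half of replicates reach the limit but their mean does not; inactive = Under half of replicates reach the limit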;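 also: higher means more ATP so stronger rescue from cytokine killing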
SKKanGAS inh = S. pyogenes SKKanGAS growth inhibitors in kanamycin, primary screen, streptokinase expression inhibitor project, SKKanGAS strain, BacTiter-Glo luminescence; AID 1662, 2009; 300,000 compounds, 1.3% hits; 6 h; inhibition, % at 7.5 µM;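 active = mean replicate score, as percent of positive control median, at least 50; inconclusive = mean below 50 but one replicate at or above 50; inactive = mean and every replicate below 50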;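 also: strain carries kanamycin resistance gene driven by streptokinase promoter and grows in 40 µg/ml kanamycin; loss of luminescence reflects streptokinase promoter inhibition or plain growth inhibition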
Mdm2 MdmX PPI = inhibitors of human Mdm2-MdmX association, primary screen, cell-based, luminescence, split luciferase, SaOS-2, uHTS; Protein Mdm4 (Homo sapiens) + E3 ubiquitin-protein ligase Mdm2 (Homo sapiens), …; SaOS-2 split-luciferase Mdm2/MdmX complementation; inhibition, % at 8 µM; 330,000 compounds, 3% hits;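 active = inhibition of at least 50% at 8 µM in the primary screen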
CSC inhib = cancer stem cell viability inhibitors, primary screen, luminescence. 300,000 compounds, 1.1% hits. AID 2717, 2010. inhibition, % at 7.5 µM. cancer stem cell-like cells viability; in the data active = inhibition above about 75%; inconclusive = no clear call, values can overlap the other calls; tested in HMLE shEcad cells
MPTP inh = mitochondrial permeability transition pore inhibitors, primary screen, biochemical, isolated mouse mitochondria, absorbance | inhibition, % at 10 µM | Ca2+ swelling absorbance, 30 min | 360,000 compounds, 1.4% hits | AID 602449, 2012;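 active = inhibition of 50% or more, scaled per plate between neutral and stimulator controls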
Rh123 counter = fluorescence retest of MPTP screen hits in isolated mitochondria, single concentration; shares compounds with MPTP inh; membrane potential, Rhodamine 123 fluorescence; inhibition, % at 10 µM; 5,000 compounds, 78% hits; AID 624504, 2012; in the data active = inhibition above about 22%
MPTP abs DR = mitochondrial permeability transition pore inhibitors, dose response, biochemical, absorbance, uHTS hits. shares compounds with MPTP inh. isolated mitochondria swelling. IC50, µM. 780 compounds, 58% hits. AID 651561, 2012; in the data active = IC50 below about 20 µM
MPTP cs DR = fluorescent counter-screen in isolated mitochondria, dose response, counter-screen for MPTP inhibitor project, biochemical, fluorescence, uHTS hits. IC50, µM. AID 651564, 2012. isolated mitochondria counterscreen, fluorescence read-out. shares compounds with MPTP inh. 780 compounds, 49% hits; in the data active = IC50 below about 80 µM
Large screens that a line does not name were inactive (follow-up assays come after a bar, where shown). Hits are enriched below; roughly 5.4% of the tested compounds scored in any of these assays.

COC(=O)c1sc(NC(=S)NC(=O)c2cccc(Br)c2)nc1C	MPTP inh 89.5 | Rh123 counter 49.2
C=CCn1c(=O)[nH]c2cc(C(=O)N3CCN(c4cc(C)ccc4C)CC3)ccc2c1=O	none
CCOC(=O)C1=CN(Cc2cccc(F)c2)S(=O)(=O)N(C)C1c1cccc(OC)c1 (configuration not stated)	none (no result: Calb FLC, Beta cell apopt, SKKanGAS inh, CSC inhib)
Cc1ccc(Cl)cc1NC(=S)NCCCSC1CCCCC1	MPTP inh 99.1 | Rh123 counter 91.1
COc1cccc(CNc2cnc3ccccc3c2)c1O	MPTP inh 62.2 (no result: Beta cell apopt) | Rh123 counter 61.6
CC(C)(C)c1ccc(/C=C/C(=O)Nc2ccncc2)cc1	MPTP inh 98 | Rh123 counter 92
CCc1c(C2(O)CCCCC2)[nH]c2cc(C(F)(F)F)ccc12	Beta cell apopt 109.4, CSC inhib 129.8, MPTP inh 82.4 | Rh123 counter 86.5
COC(=O)c1nc(NC(=O)c2ccc(Br)cc2)n[nH]1	MPTP inh 77 | Rh123 counter inactive | MPTP abs DR inactive | MPTP cs DR inactive
Cc1ccc(-c2noc(CCC(=O)NCCCN3CCN(c4cccc(Cl)c4)CC3)n2)cc1	MPTP inh 94.1 | Rh123 counter inactive
O=C(/C=C/c1cccc([N+](=O)[O-])c1)NCCSCc1ccc(Cl)cc1Cl	MPTP inh 66.8 | Rh123 counter 72.5
CC(=O)c1c(N2CCN(C(=O)c3ccco3)CC2)nc(=S)n(-c2ccccc2)c1C	none
COc1ccc(NC(=O)Nc2cc(C)ccc2OC)cc1	none
Cc1cccc(NC(=S)NCC(C)CSc2ccc(Cl)cc2)c1 (configuration not stated)	CSC inhib inconclusive, MPTP inh 89.3 | Rh123 counter 93.8
CC(=O)Nc1cccc(NC(=S)Nc2ccc(F)c(Cl)c2)c1	MPTP inh 95 | Rh123 counter 87
O=C(COc1ccccc1)NC(NC(=S)Nc1ccccc1O)C(Cl)(Cl)Cl (configuration not stated)	MPTP inh 72.6 | Rh123 counter 74.3
COc1ccc(OC)c(NC(=O)Nc2ccc(Cl)cc2)c1	MPTP inh 91 | Rh123 counter 69
O=C(Nc1ccc2c(c1)OCCO2)c1ccccc1Cl	none (no result: Calb FLC, Beta cell apopt, SKKanGAS inh, Mdm2 MdmX PPI, CSC inhib)
Cc1csc(C)[n+]1CC(=O)c1ccccc1	none
O=C(CSc1nnnn1-c1cccc2ccccc12)Nc1ccc(N2CCOCC2)c(Cl)c1	none
O=[N+]([O-])c1ccc(N/N=C/c2cccc(O)c2)cc1	none
FC(F)(F)c1nc(SCc2ccc(Cl)cc2Cl)n[nH]1	MPTP inh 63.4 (no result: Beta cell apopt, CSC inhib) | Rh123 counter 90.5
CCN(C[C@H]1N[C@@](C)(C(=O)OC)[C@H]2C(=O)N(Cc3ccccc3)C(=O)[C@@H]12)C(=O)NC(C)C	none (no result: Calb FLC, SKKanGAS inh, CSC inhib)
CCOC(=O)N1N=C(C)CC1(O)c1ccc(Cl)cc1 (configuration not stated)	none
CC1=C(C)/C(=N\OS(=O)(=O)c2ccc(C)cc2)C=CC1=O	Beta cell apopt 106.2, CSC inhib 89.3, MPTP inh 98.1 (no result: Calb FLC, SKKanGAS inh, Mdm2 MdmX PPI) | Rh123 counter 103.5
CCOc1ccccc1NC(=O)CSc1nc2nc(-c3cccs3)cc(C(F)(F)F)c2c(=O)[nH]1	MPTP inh 69 | Rh123 counter 55
CCOC(=O)c1ccc(NC(=O)CCc2nc(-c3ccccc3)no2)cc1	MPTP inh 62.4 | Rh123 counter 69.3
Cc1c(Cl)cccc1NC(=S)NCCc1ccc(Cl)cc1	MPTP inh 85 (no result: Beta cell apopt) | Rh123 counter 81
Cc1ccc(NC(=O)Cc2nn(C)c(=O)c3ccccc23)cc1F	Beta cell apopt 86, MPTP inh 59 | Rh123 counter 80
